This is part of a sample that, as a whole, favours compounds with a hit. Of some 83,000 tested, about 20% had one in any assay.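 Activity criterion: percent growth below 10, measured after cells in 96-well plates were exposed to a single compound concentration for 48 hours.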 Activity calls are given as the source filed them.
Key:
Assay in all cases: NCI-60 one-dose screen, 48 h (100 = growth as untreated, 0 = no growth, -100 = all killed)
Conditions in all cases: 10 µM unless noted
EKVX NSCLC = test system: EKVX NSCLC
SN12C renal = test system: SN12C renal
UO-31 renal = test system: UO-31 renal
TK-10 renal = test system: TK-10 renal
ACHN renal = test system: ACHN renal
CAKI-1 renal = test system: CAKI-1 renal
A498 renal = test system: A498 renal
CCRF-CEM leukemia = test system: CCRF-CEM leukemia
SR leukemia = test system: SR leukemia
MOLT-4 leukemia = test system: MOLT-4 leukemia

Measured: growth

C/C(=N/N=C(N)N)c1ccc(N)cc1
inactive: EKVX NSCLC 119% | SN12C renal 95.9% | UO-31 renal 69.8% | TK-10 renal 104% | ACHN renal 102% | CAKI-1 renal 38% | A498 renal 103% | CCRF-CEM leukemia 124% | SR leukemia 49.3%

COc1cc2c(c(OC)c1OC)CCc1cnoc1-2
inactive: EKVX NSCLC 112% | SN12C renal 106% | UO-31 renal 94.5% | TK-10 renal 111% | ACHN renal 95.1% | CAKI-1 renal 105% | A498 renal 100% | CCRF-CEM leukemia 111% | SR leukemia 166%

O=C1c2ccccc2C(=O)c2c1cccc2-n1nnc2ccccc21
inactive: EKVX NSCLC 112% | SN12C renal 106% | UO-31 renal 76% | TK-10 renal 121% | ACHN renal 103% | CAKI-1 renal 105% | A498 renal 88.4% | CCRF-CEM leukemia 80.9% | SR leukemia 104%

CCCCCCCC/C=C\CCCCCCCCOc1ccccc1CC(=O)NCC[N+]1(C)CCCC1
inactive: EKVX NSCLC 93% | SN12C renal 49.5% | UO-31 renal 99.2% | TK-10 renal 70.5% | ACHN renal 107% | CAKI-1 renal 97.4% | A498 renal 93.2% | CCRF-CEM leukemia 39.3% | MOLT-4 leukemia 65% | SR leukemia 28%

COc1ccc(C2CC(c3cccc(Nc4ccnc5cc(Cl)ccc45)c3)=NN2C=O)cc1 (centres undefined)
active: A498 renal 7.17% | CCRF-CEM leukemia 7.54% | SR leukemia 6.76%
inactive: EKVX NSCLC 39.4% | SN12C renal 37.9% | UO-31 renal 22.8% | TK-10 renal 41.5% | ACHN renal 45.5% | CAKI-1 renal 17.4% | MOLT-4 leukemia 15.8%

O=C(Nc1ncc([N+](=O)[O-])s1)c1cccc([N+](=O)[O-])c1
inactive: EKVX NSCLC 37.9% | SN12C renal 51.1% | UO-31 renal 63.4% | TK-10 renal 23.4% | ACHN renal 59% | CAKI-1 renal 40.4% | CCRF-CEM leukemia 33% | SR leukemia 39.3%
active: A498 renal 5.48%

CCc1[nH]nc(-c2ccc(OC)cc2)c1-c1ccccc1OCCN(CC)CC
inactive: EKVX NSCLC 94.5% | SN12C renal 96.5% | UO-31 renal 67.3% | TK-10 renal 109% | ACHN renal 98.5% | CAKI-1 renal 89% | A498 renal 80.7% | CCRF-CEM leukemia 84.5% | SR leukemia 62.7%

Cc1[nH]n(C(N)=S)c(=O)c1N=Nc1ccc(F)c(Cl)c1
inactive: EKVX NSCLC 96.6% | SN12C renal 95.8% | UO-31 renal 73.9% | TK-10 renal 125% | ACHN renal 104% | CAKI-1 renal 103% | A498 renal 128% | MOLT-4 leukemia 76.9% | SR leukemia 80.2%
active: CCRF-CEM leukemia -8.05%

O=[N+]([O-])c1ccc(N/N=C\c2ccccc2[N+](=O)[O-])nc1
inactive: EKVX NSCLC 101% | SN12C renal 103% | UO-31 renal 97.8% | TK-10 renal 116% | ACHN renal 102% | CAKI-1 renal 83% | A498 renal 83.4% | CCRF-CEM leukemia 97.8% | SR leukemia 92.4%

C=C(C[C@@](O)(C(=O)Oc1ccccc1)C(=O)C1CCCCC1)c1ccccc1
inactive: EKVX NSCLC 94.4% | SN12C renal 98% | UO-31 renal 83.8% | TK-10 renal 97.7% | ACHN renal 112% | CAKI-1 renal 87.3% | A498 renal 106% | CCRF-CEM leukemia 95.4% | SR leukemia 103%

O=C(Nc1ccc(Oc2ccc(NC(=O)Nc3ccc([N+](=O)[O-])cc3)cc2)cc1)Nc1ccc([N+](=O)[O-])cc1
active: UO-31 renal -4.36% | CCRF-CEM leukemia -32% | MOLT-4 leukemia -26.4% | SR leukemia -3.7%
inactive: EKVX NSCLC 17.1% | SN12C renal 12.1% | TK-10 renal 15.1% | ACHN renal 10.2% | CAKI-1 renal 13.9% | A498 renal 13%

Clc1ccc(CCC(Cn2ccnc2)Sc2c(Cl)cccc2Cl)cc1 (centres undefined)
inactive: EKVX NSCLC 52.2% | SN12C renal 55.6% | UO-31 renal 30.5% | TK-10 renal 52.4% | ACHN renal 65.4% | CAKI-1 renal 43.3% | A498 renal 73.7% | MOLT-4 leukemia 34.6%

COc1cc(OC)c2cc(C(=O)O)c(=O)oc2c1
inactive: EKVX NSCLC 98.2% | SN12C renal 108% | UO-31 renal 80.7% | TK-10 renal 90.6% | ACHN renal 107% | CAKI-1 renal 85.9% | A498 renal 102% | CCRF-CEM leukemia 113% | MOLT-4 leukemia 74.9% | SR leukemia 115%

CCCCCCCC/C=C/CCCCCCCC1=NC(C)(C)CN1CCO
inactive: EKVX NSCLC 58.5% | SN12C renal 60.9% | TK-10 renal 59.5% | ACHN renal 24.4% | CAKI-1 renal 59.5% | A498 renal 89.2%
active: UO-31 renal -44.8% | CCRF-CEM leukemia -38.9% | MOLT-4 leukemia -44.4% | SR leukemia -43.1%

C=CC1=C(C(=O)O)N2C(=O)[C@@H](NC(=O)/C(=N\O)c3csc(N)n3)[C@H]2SC1 (stereo in doubt)
inactive: EKVX NSCLC 103% | SN12C renal 112% | UO-31 renal 91.7% | TK-10 renal 122% | ACHN renal 96.7% | CAKI-1 renal 99.2% | A498 renal 95.1% | MOLT-4 leukemia 104%

O=C(/C=C/c1cc2ccccc2[nH]c1=O)c1ccc(Cl)cc1
active: MOLT-4 leukemia 2.61%
inactive: EKVX NSCLC 63.7% | SN12C renal 47.4% | UO-31 renal 29.8% | TK-10 renal 48.5% | ACHN renal 51.6% | CAKI-1 renal 42.1% | A498 renal 13.7%

COc1ccc(-c2c(N)noc2-c2cc(OC)c3c(c2)OCCO3)cc1
active: A498 renal 2.33%
inactive: EKVX NSCLC 37.1% | SN12C renal 30.8% | UO-31 renal 41% | TK-10 renal 77.8% | ACHN renal 22.3% | CAKI-1 renal 45.4% | CCRF-CEM leukemia 13.4% | SR leukemia 11.6%

COc1cc(OC)c2sc(-c3ccc(-n4cncc4-c4ccc(N)cc4)cc3)nc2c1
active: A498 renal -3.9%
inactive: EKVX NSCLC 70.3% | SN12C renal 76.1% | UO-31 renal 49.2% | TK-10 renal 70% | ACHN renal 79.7% | CAKI-1 renal 76.4% | CCRF-CEM leukemia 60.5% | MOLT-4 leukemia 46.9% | SR leukemia 68.3%

CCN(CC)CCNc1ccc(Cl)cc1Cl
inactive: EKVX NSCLC 113% | SN12C renal 113% | UO-31 renal 87.3% | TK-10 renal 103% | ACHN renal 113% | CAKI-1 renal 94.6% | A498 renal 103% | CCRF-CEM leukemia 104% | SR leukemia 95.1%

CCN(CC)CCOc1ccc(C2=C(c3ccccc3)CCc3cc(OC)ccc32)cc1
inactive: EKVX NSCLC 54.4% | SN12C renal 52.3% | ACHN renal 50.5%
active: UO-31 renal -76.7% | TK-10 renal -21.1% | CAKI-1 renal -26.1% | A498 renal -4.36% | CCRF-CEM leukemia -37.8% | MOLT-4 leukemia -49.7% | SR leukemia -42.1%

Clc1ccc([C@@H]2C[C@@H]3Cc4cc(Br)c5ccccc5c4N2O3)c(Cl)c1
inactive: EKVX NSCLC 108% | SN12C renal 96.8% | UO-31 renal 64% | TK-10 renal 90.2% | ACHN renal 81.6% | CAKI-1 renal 73.6% | A498 renal 87% | CCRF-CEM leukemia 66.5% | MOLT-4 leukemia 78% | SR leukemia 20.8%

COc1ccc(C2=NNC(c3cc(Cc4ccc(O)c(C5CC(c6ccc(OC)cc6)=NN5)c4)ccc3O)C2)cc1 (centres undefined)
inactive: EKVX NSCLC 30.9% | SN12C renal 52.1% | TK-10 renal 45.5% | ACHN renal 46.3% | A498 renal 103% | CCRF-CEM leukemia 11.6% | SR leukemia 16%
active: UO-31 renal -2.57% | CAKI-1 renal -30.5%

Cc1c(C)c(N2C(=O)C=CC2=O)c(C)c(C)c1N1C(=O)C=CC1=O
inactive: EKVX NSCLC 101% | SN12C renal 104% | UO-31 renal 53.7% | TK-10 renal 119% | ACHN renal 108% | CAKI-1 renal 101% | A498 renal 78.2% | MOLT-4 leukemia 72.4%

O=C(CSCC(=O)N/N=C/c1ccccc1O)N/N=C\c1ccccc1O
active: UO-31 renal 7.47% | MOLT-4 leukemia -4.94% | SR leukemia 3.96%
inactive: EKVX NSCLC 44.8% | SN12C renal 29% | TK-10 renal 24.4% | ACHN renal 11.9% | CAKI-1 renal 11.4% | A498 renal 99.1%

CC[C@@H]1OC(=O)[C@H](C)[C@@H](O[C@H]2C[C@@](C)(OC)[C@@H](O)[C@H](C)O2)[C@H](C)[C@@H](O[C@@H]2O[C@H](C)C[C@H](N(C)C)[C@H]2O)[C@](C)(O)C[C@@H](C)[C@@H]2N[C@@H](COCCOC)O[C@H]([C@H]2C)[C@]1(C)O
inactive: EKVX NSCLC 102% | SN12C renal 98.9% | UO-31 renal 81.5% | TK-10 renal 119% | ACHN renal 102% | CAKI-1 renal 96.6% | A498 renal 119% | MOLT-4 leukemia 90.1%

COc1ccc(C(=O)COc2cccc(/C=C3\Oc4ccc5ccccc5c4C3=O)c2)cc1
inactive: EKVX NSCLC 89.6% | SN12C renal 75% | TK-10 renal 90.1% | ACHN renal 97.5% | CAKI-1 renal 27.6% | A498 renal 139% | MOLT-4 leukemia 18.9% | SR leukemia 15.9%
active: UO-31 renal -54.4%

Clc1ccccc1[C@@H]1C[C@@H]2Cc3cc(Br)c4ccccc4c3N1O2
inactive: EKVX NSCLC 70% | SN12C renal 44.3% | UO-31 renal 40.3% | TK-10 renal 63.6% | ACHN renal 53.5% | CAKI-1 renal 40.4% | A498 renal 15.7% | MOLT-4 leukemia 17.2%
active: SR leukemia 3.11%

CC(=O)c1ccc2c3c(n(C)c2c1)CCCC3
inactive: EKVX NSCLC 88.3% | SN12C renal 97.2% | UO-31 renal 112% | TK-10 renal 85.4% | ACHN renal 105% | CAKI-1 renal 102% | MOLT-4 leukemia 76.5% | SR leukemia 92.1%
active: A498 renal -76.1%

CCCCCCC/C(=N\N=C(N)N)c1ccc(O)cc1
inactive: EKVX NSCLC 55.1% | SN12C renal 39.6% | UO-31 renal 42.8% | TK-10 renal 67.5% | ACHN renal 47.6% | CAKI-1 renal 66.5% | A498 renal 46.6% | MOLT-4 leukemia 24.9%
